Experimental data taken from the supplement of paper PMC6555819.

Key:
Assay in all cases: PBM binding z-score (relative to random genomic background probes); higher = stronger binding; sequences stand for … in GC…GCGATTGACAGCGTAGAATGAAGG
[1] = tested on: RARb homodimer (NR concentration 270 nM)
Procedure, shortened: (§1)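 Scanned fluorescence from custom Agilent 4×180K protein-binding microarrays was regression-normalized. Binding z-scores use random background probes as reference. Ligand-free nuclear receptor dimers were incubated on the arrays for 1 h and detected with antibodies against each partner (one per run).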

[2] = tested on: RARg:RXRa (NR concentration 270 nM, RXRa partner concentration 90 nM)
Procedure, shortened: as §1

[3] = tested on: RARg homodimer (NR concentration 270 nM)
Procedure, shortened: as §1

[4] = tested on: RXRa DBDmut IVT, anti-RXR (DBD mutation: RXRa K156A/R161A, NR concentration 90 nM)
Procedure, shortened: as §1

[5] = tested on: RXRa homodimer (NR concentration 180 nM)
Procedure, shortened: as §1

[6] = tested on: THRa:RXRa (NR concentration 90 nM, RXRa partner concentration 90 nM)
Procedure, shortened: as §1

[7] = tested on: THRa homodimer (NR concentration 90 nM)
Procedure, shortened: as §1

[8] = tested on: VDR homodimer (NR concentration 270 nM)
Procedure, shortened: as §1

Sequence | PBM binding z-score [1] | PBM binding z-score [2] | PBM binding z-score [3] | PBM binding z-score [4] | PBM binding z-score [5] | PBM binding z-score [6] | PBM binding z-score [7] | PBM binding z-score [8]
CCGACTGGGGCACAAAGGTTACCATACCATCCGG | 2.64 | 2.34 | 1.92 | -0.678 | 2.52 | 1.51 | 0.0239 | 0.375
ATCTCTAGGTAAAGATACTTCAGTGAATGCAAAT | -0.416 | 0.491 | 0.669 | -0.0244 | 0.385 | 0.398 | 0.038 | 0.371
TGATATAGGTAAAGGTGAAAGTCGAACGATATGA | 1.61 | 1.55 | 1.43 | -0.501 | 2.09 | 1.57 | -0.161 | -0.09
CCTATTAGTTGACCATAGGGGCAACCGAAGCTCG | 1.3 | 0.669 | 0.729 | 0.6 | 0.362 | 0.842 | 0.596 | 0.581
CCAGACAGGTGAAAGTTAACTCAGTCTGGTACGC | 0.569 | 0.669 | 0.306 | -0.00485 | 1.2 | 0.251 | -0.579 | -0.235
TCATATAGGTAATACAGGTGAAGGTCGGCATCTA | 2 | 1.13 | 0.974 | 1.69 | 1.46 | 1.31 | 0.829 | 0.817
ACAGACAGGTGATCAAGGTAACTCAGGCTATCAT | 0.159 | 0.183 | 0.508 | -0.511 | 0.28 | 1.72 | 0.997 | -0.138
AGAATGCGGTTATTAAGATCAGGGAATTGCGGTC | -0.19 | -0.0734 | 0.152 | -0.072 | -0.0867 | -0.0645 | -0.416 | -0.264
CCGACTGGGGCAGAAAGGATACCATACCATCCGG | 0.0502 | -0.104 | 0.264 | -1.19 | -0.344 | -0.682 | -0.741 | -0.566
CCTTACGTGTCACTCCAGGTTATAGCATCGGAGT | 1.36 | 0.925 | 1.27 | 1.09 | 0.845 | 3.43 | 1.14 | 1.24
ATTTGTAGGTTAGCTGGGGTCATTCAGACTAGGC | 4.03 | 4.33 | 2.95 | 2.56 | 5.57 | 5.34 | 3.84 | 4.65
GCGGACAGGTGAAACGCAGGTAACTCAGGGTGGC | 0.239 | 1.13 | 0.717 | -0.341 | 0.426 | 1.41 | -0.55 | -0.834
GCGACTGGGGCATCAGTAGGTTACCATAACTTAA | 0.91 | 0.793 | 0.519 | 0.0645 | 0.498 | 0.632 | -0.249 | -0.583
TCTATTAGTCGAAGGGCAACCGACGAGTCCGTTT | 1.15 | 0.394 | 0.638 | 1.56 | 0.534 | 0.187 | -0.0492 | 1.35
CCAGACAGGTGAGAAGGTGACTCAGCCTCGATTA | 1.23 | 1.04 | 0.771 | -0.175 | 0.552 | 0.445 | 0.379 | -0.284
ACTCGGAAGACAAAGGTCAGAGCTACGCCAGTGA | 4.33 | 4.5 | 4.21 | 0.211 | 4.56 | 2.57 | 0.0345 | 0.445
ATATGTAGGTTAAGGGTCACTCAGGTTGGTTCGC | 4.35 | 4.99 | 4 | 1.82 | 6.33 | 3.59 | 2.01 | 3.47
CGTCCCAGGTCATAGGAGGTCAGTGAAGACAGAT | 4.84 | 5.47 | 5.84 | 2.74 | 4.75 | 4.89 | 3.13 | 3.59
ACAGACAGGTGAGTGAAGGTAACTTAGCTGGACG | -0.0414 | 0.357 | 0.463 | -0.514 | 0.233 | 1.46 | -0.186 | -0.226
ACTATTAGTTGAGACAAGGGCAACCGATAGGTTG | 1.01 | 0.568 | 0.799 | 0.0242 | 0.407 | 1.96 | -0.191 | 0.496
ATCTCTATGTAACAAGTTCAGTGAAAGAGAGGAC | 1.49 | 0.833 | 1.3 | 0.923 | 0.533 | 0.782 | 0.323 | 2.17
CCGACTGAGGCAAGGTTACCATAACGCACAGCCA | 1.01 | 0.557 | 0.458 | 0.18 | 0.97 | 1.26 | 0.413 | 0.118
AGAATGAGGTTACCAAAGATCAGCGAAACGCTTG | 0.525 | 2.03 | 1.45 | 1.07 | 2.44 | 2.73 | 0.456 | 0.187
CCTCGAAGGACAACAGGAGGTCAGAGCTGCCAGA | 3.42 | 3.4 | 3.28 | 0.237 | 1.89 | 2.58 | 0.731 | 0.641
TTACCAAGGTGAGCTGAGGTGGTTGATCCAACTC | -0.15 | 0.00376 | -0.00239 | -0.813 | 0.0948 | 2.98 | -0.0561 | -0.641
AGAATGAGGTTAAGATCCGGGAAACAGAATACAT | 0.774 | 2.06 | 1.4 | 0.76 | 2.46 | 2.37 | 0.603 | 0.257
AGAACGAGGGCAAGCTGAGTTGATAGCAGAGTAG | 1.06 | 1.53 | 1.97 | 2.1 | 0.964 | 1.35 | -0.471 | 1.36
ATGTCTAGGTAAAGATAGTTCAGTGAATGCAAAT | 0.94 | 0.598 | 0.794 | -0.0644 | 0.151 | 0.506 | -0.0958 | 0.431
